ST2 IL33 inh = inhibitors of human ST2 (IL1RL1) binding to IL-33, primary screen, biochemical, AlphaLISA. Interleukin-1 receptor-like 1 (Homo sapiens), Q01638. AlphaLISA ST2-Fc/biotin-IL-33 interaction, 1 h. inhibition, % for hits at 17 µM. 78,000 tested, 2.3% active; in the data active means inhibition above about 30%
Target sequence (Q01638 whole entry, looked up): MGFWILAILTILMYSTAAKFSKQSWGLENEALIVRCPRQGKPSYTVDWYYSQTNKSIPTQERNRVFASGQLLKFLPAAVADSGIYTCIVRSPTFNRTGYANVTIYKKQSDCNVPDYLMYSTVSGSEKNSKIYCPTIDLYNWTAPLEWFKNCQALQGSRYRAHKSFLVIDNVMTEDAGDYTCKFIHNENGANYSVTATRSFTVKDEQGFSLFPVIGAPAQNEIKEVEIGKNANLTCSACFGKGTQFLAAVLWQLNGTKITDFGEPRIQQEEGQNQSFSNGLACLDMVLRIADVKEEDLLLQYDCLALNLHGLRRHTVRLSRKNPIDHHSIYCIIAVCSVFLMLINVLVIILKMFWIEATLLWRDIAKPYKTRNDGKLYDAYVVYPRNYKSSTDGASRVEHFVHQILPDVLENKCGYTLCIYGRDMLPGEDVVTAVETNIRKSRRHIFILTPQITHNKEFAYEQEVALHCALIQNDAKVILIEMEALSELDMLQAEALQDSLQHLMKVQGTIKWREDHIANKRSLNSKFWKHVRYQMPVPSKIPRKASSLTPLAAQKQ
Numbers without * were called inactive; i = inactive; ! = a repeat was not active. The entries come from a sample that favours hits as a whole.

SMILES	ST2 IL33 inh
O=C1Nc2ccc(Br)cc2C(=O)N2CCN(C(=O)c3ccccc3)C[C@H]12	i
CCC1CC(C)(c2csc(Nc3ccccc3)n2)OC1=O (stereo not given)	i
Cc1ccc(Cl)cc1NS(=O)(=O)c1ccc2[nH]c(=O)c(=O)[nH]c2c1	i
O=C(c1n[nH]c2c1CCC2)N1CCc2c(c(C(=O)N3CCOCC3)nn2CCCc2ccccc2)C1	i
Cc1ccc(NS(=O)(=O)c2ccc(NC(=O)c3ccc(CN4CCOCC4)cc3)cc2)c(C)c1	i
CCc1c(-c2ccccc2)nc2ccccc2c1C(=O)NC1CC1	i
COc1ccc(C(=O)N2CCCCC2)cc1[N+](=O)[O-]	i
O=C(O)c1ccc(NC2=CC(=NS(=O)(=O)c3ccc(Cl)cc3)c3ccccc3C2=O)cc1	48%*
CC1(C)OC(=O)C(=Cc2ccc(I)o2)C(=O)O1	93%*
CCOc1ccc(S(=O)(=O)N(CC(=O)Nc2cccc(OC)c2)c2ccccc2)cc1	i
COc1ccc(C2OC[C@H]3O[C@H](OC)[C@H](OCc4ccccc4)[C@@H](O)[C@@H]3O2)cc1 (stereo not given in full)	i
O=C(c1ccc2c(c1)C1C=CCC1C(c1ccc([N+](=O)[O-])cc1)N2)N1CCCCCC1 (stereo not given)	40%*
COc1ccc(CCNc2nnc(-c3ccccc3)c(=O)[nH]2)cc1OC	i
Cc1cc(/C=C(\C#N)C(=O)Nc2ccccc2)c(C)n1-c1ccc(F)cc1	i
Cc1ccc2sc(-c3ccc(NC(=O)c4ccco4)cc3)nc2c1	i
COc1ccc(C2CC(c3ccc(Br)cc3)=NN2C(=O)CCCC(=O)O)cc1 (stereo not given)	i
CCOC(=O)CSc1nc2c(c(=O)n1-c1ccc(Cl)cc1)SCC2	i
O=C(CN1CCN(Cc2ccc(F)cc2Cl)C1=O)NCCCN1CCCC1=O	i
CC1CCC(N2CCN(c3ccccc3)CC2)C1 (stereo not given)	i
Cc1ccc(S(=O)(=O)C2(C(=O)NCc3ccc(F)cc3)CC2)cc1	i
Cc1ccc(-c2[nH]nc3c2C(c2ccccc2F)C(C#N)=C(N)O3)cc1 (stereo not given)	i
O=C(OCc1nc2ccccc2s1)c1ccc(Br)cc1	i
Cc1ccc(N2C(=O)C3CCCCC3C2=O)cc1C (stereo not given)	i
CN(C)S(=O)(=O)N1CCC(n2nccc2NC(=O)Cc2ccccc2)CC1	i
O=C1C(=Cc2cccn2-c2ccccc2)C(=O)c2ccccc21	31%*
SMILES	ST2 IL33 inh
O=C(c1ccco1)N1CCCN(Cc2cccc(-n3cccn3)c2)CC1	i
O=[N+]([O-])c1cccc(C=Nc2ccc(S(=O)(=O)Nc3ccccn3)cc2)c1	i
CC(=O)c1ccc(N=Cc2ccc(C=Nc3ccc(C(C)=O)cc3)cc2)cc1	i
COc1ccc(C(=O)OC(C)C(O)c2ccc(OC)cc2)cc1 (stereo not given)	i
COCCCn1c(=N)c(C(=O)NC2CCCC2)cc2c(=O)n3cccc(C)c3nc21	i
Clc1ccccc1CN1CCc2ccccc2C1	i
CC(=O)C1=NN(c2ccc(Cl)cc2)C2C(=O)N(c3ccccc3Cl)C(=O)C12 (stereo not given)	i
O=C(Nc1ccccc1C(=O)NCCN1CCOCC1)c1ccc(Cl)cc1Cl	i
COCCc1nc2ccc(C(=O)N3CCN(Cc4ccc(F)cc4)C(=O)C3)cc2o1	i
CCSc1nnc2c(n1)OC(c1cccc(O)c1)Nc1ccccc1-2 (stereo not given)	i
CC1(C(=O)Nc2ccc3c(c2)OC2(CCCCC2)O3)CC1(Cl)Cl (stereo not given)	i
CCCCOc1ccc(S(=O)(=O)N2CCN(c3nc(C)cc(N4CCOCC4)n3)CC2)cc1	i
O=C(CCN1C(=O)c2cccc([N+](=O)[O-])c2C1=O)Nc1cccc(Cl)c1	i
COc1ccc(OC)c(N/C=C(\C#N)c2nc(-c3cc4ccccc4oc3=O)cs2)c1	37%*
CCCN1C(=O)C(=O)c2cc(Br)ccc21	i
CCc1cc(CN(C)CC2=CC[C@H]3C[C@@H]2C3(C)C)on1	i
CN=C(NS(=O)(=O)c1cc(C)ccc1C)c1ccccc1	i
COc1ccc(Nc2nnc(-c3ccc(C)c(S(=O)(=O)N(C)C)c3)c3ccccc23)cc1	i
Cc1ccc(NC(=O)c2cccs2)cc1NC(=O)c1cccs1	i
O=C(CC(c1ccccc1)c1ccccc1Cl)N1CCC(N2CCCC2)CC1 (stereo not given)	i
Cc1cccc(C2CC(c3ccc(Cl)cc3)Nc3ncnn32)c1 (stereo not given)	i
COc1ccc(/C=C2\N=C(c3ccccc3Br)OC2=O)c(OC)c1OC	i
Cc1cc(=O)c(C(=O)N2CCCC(C)C2)c(CCc2ccccc2)n1Cc1ccncc1 (stereo not given)	i
Cc1n[nH]c(C)c1CCCOc1ccccc1F	i
O=C(COc1cc(=O)n2c(n1)SCCC2)c1ccccc1	64%*
SMILES	ST2 IL33 inh
O=C1NCC2(CCCN(Cc3ccccc3-c3ccccc3)C2)O1 (stereo not given)	i
Cc1ccc2nc(N=C(N)NC(=O)Cc3ccc(Cl)cc3)nc(C)c2c1	30%*
Cc1ccc(C(=O)Nc2cc(Cl)ccc2C)cc1	i
Cc1ccccc1NCN1C(=O)C2C3C=CC(C3)C2C1=O (stereo not given)	i
COc1ccccc1C1=NN(C(=O)CCC(=O)O)C(c2ccccc2)C1 (stereo not given)	i
CCc1ccc(N2C(=O)c3ccccc3NC2c2cccc([N+](=O)[O-])c2)cc1 (stereo not given)	i
COc1ccc(C2SCCN2S(=O)(=O)c2cccc(C)c2)cc1[N+](=O)[O-] (stereo not given)	31%*
CC(C)c1ccc2c(c1)CCC1[C@](C)(C(=O)O)CCC[C@]21C (stereo not given in full)	i
CCn1c(-c2ccc(S(=O)(=O)N3CCCCC3)cc2)csc1=Nc1ccccc1OC	61%*
O=C(Cc1ccccc1)Nc1cccc(NC(=O)Cc2ccccc2)n1	i
Cn1cnc2cc(NCc3ccccc3Cl)ccc21	i
O=c1oc2c(-c3ccc(Cl)cc3)cc(O)cc2s1	i
N#CSC(C#N)Cc1cccc(Cl)c1 (stereo not given)	34%*
COc1ccc(-c2cc(C[C@H]3CNCC[C@H]3CC(=O)N3CCN(C(C)=O)CC3)no2)cc1	i
O=C(Nc1c[nH]c(=O)[nH]c1=O)c1ccc(N2C(=O)C3C4C=CC(C4)C3C2=O)cc1 (stereo not given)	i
COc1ccc(N2CCN(Cc3cc(OC)c(O)c([N+](=O)[O-])c3)CC2)cc1	i
CCS(=O)(=O)N1CCCC(C(=O)NCCCN2CCC(C)CC2)C1 (stereo not given)	i
O=C(N=c1scc(-c2ccc(Cl)cc2)n1Cc1ccco1)c1ccccc1	i
Cc1ccc(C)c(NC(=O)CC(C)(C)C)c1	i
Cc1nc2ccccc2nc1CN1CCCC2(C1)C(=O)Nc1ccccc12 (stereo not given)	i
CC(C)OCCCNC(=O)CN1C(=O)/C(=C\c2ccc(C(F)(F)F)cc2)Sc2ccccc21	i

High-throughput results: PubChem, Paczesny and Yang Labs, IUPUI and University of Michigan
